Reference: PubChem BioAssay (NCI)
Compounds without any hit were thinned out: in the full panel of roughly 79,000, 15% have a hit. Active and inactive are the calls of the source. Cut-off read from the data, not from the text of the source: active = growth inhibition above about 70%; inactive = the rest.

How the values were obtained:
[1] = NCI Yeast Anticancer Drug Screen. Data for the rad50 strain (AID 155);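 note: 0% = growth of vehicle-only cultures of the same strain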; conditions: S. cerevisiae rad50 strain growth inhibition, stronger effect = higher value
Procedure, shortened: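 A DNA repair-deficient yeast mutant serves as the test organism; compound-induced growth inhibition is calculated against vehicle-treated cells.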

[2] = NCI Yeast Anticancer Drug Screen. Data for the mec2-1 strain (AID 157); conditions: S. cerevisiae mec2-1 strain, stronger effect = higher value
Procedure, shortened: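 Strain: mec2-1 (DNA repair/cell cycle alteration). Compound exposure, then growth measured; inhibition expressed relative to vehicle.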

[3] = NCI Yeast Anticancer Drug Screen. Data for the sgs1 mgt1 strain (AID 161);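 note: 0% = growth of cultures given vehicle only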; conditions: S. cerevisiae sgs1 mgt1 strain, stronger effect = higher value
Procedure, shortened: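 Mutant yeast exposed to compound; growth scored against vehicle-only wells.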

[4] = NCI Yeast Anticancer Drug Screen. Data for the cln2 rad14 strain (AID 165);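 note: 0% = growth equal to vehicle treated cultures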; conditions: S. cerevisiae cln2 rad14 strain, stronger effect = higher value
Procedure, shortened: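 Compounds are applied to the cln2 rad14 yeast strain, and growth is then compared with that of vehicle-treated cultures to give inhibition.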

[5] = NCI Yeast Anticancer Drug Screen. Data for the bub3 strain (AID 167); conditions: S. cerevisiae bub3 mutant strain, stronger effect = higher value
Procedure, shortened: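 Inhibition values come from growth of compound-treated mutant yeast normalised to vehicle-treated controls.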

[6] = NCI Yeast Anticancer Drug Screen. Data for the mlh1 rad18 strain (AID 175); conditions: S. cerevisiae mlh1 rad18 strain growth inhibition, stronger effect = higher value
Procedure, shortened: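 Read-out is yeast growth inhibition, calculated against vehicle-only controls. The compound was applied to a strain engineered with DNA damage repair alterations.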

[7] = at 5.0 µM (retest, dose inferred, filed as 0.5)
[8] = at 50.0 µM (retest, dose inferred, filed as 5.0)

Measured: growth inhibition

O=C1C(Cl)=C(Nc2cc(Cl)ccc2Cl)C(=O)c2ccccc21
inactive: [1]; [7] 45% | [1]; at 50.0 µM 2.45% | [2]; [7] 63% | [3]; [7] 68% | [4]; [7] 20% | [6]; [7] 64%
active: [1]; [8] 99% | [2]; [8] 98% | [2]; at 50.0 µM 97.9% | [3]; [8] 100% | [3]; at 50.0 µM 98.7% | [4]; [8] 95% | [4]; at 50.0 µM 78.8% | [5]; [7] 96% | [5]; [8] 99% | [5]; at 50.0 µM 99.5% | [6]; [8] 98% | [6]; at 50.0 µM 99.5%

Cc1c[nH]c2c(O)cc3c(c12)[C@H](CCl)CN3C(=O)c1cc2cc(NC(=O)Nc3ccc4[nH]c(C(=O)N5C[C@@H](CCl)c6c5cc(O)c5[nH]cc(C)c65)cc4c3)ccc2[nH]1
inactive: [1]; [7] 38% | [1]; at 50.0 µM 17.4% | [2]; [7] 30% | [2]; [8] 63% | [2]; at 50.0 µM 33.6% | [3]; [7] 33% | [3]; [8] 64% | [3]; at 50.0 µM -12.9% | [4]; [7] 14% | [4]; [8] 34% | [4]; at 50.0 µM -3.3% | [5]; [7] 34% | [5]; [8] 56% | [5]; at 50.0 µM -0.05% | [6]; at 50.0 µM 3.2%
active: [1]; [8] 70% | [6]; [7] 78% | [6]; [8] 86%

CN(C)C1C=CCC(c2ccccc2)C1[N+](=O)[O-] (stereo not given)
inactive: [1]; [7] 1% | [2]; [7] 10% | [2]; [8] 68% | [3]; [7] 7% | [4]; [7] 5% | [5]; [7] 1% | [6]; [7] 5%
active: [1]; [8] 83% | [1]; at 50.0 µM 93.2% | [2]; at 50.0 µM 96.9% | [3]; [8] 81% | [3]; at 50.0 µM 98.5% | [4]; [8] 70% | [4]; at 50.0 µM 92.3% | [5]; [8] 79% | [5]; at 50.0 µM 92.5% | [6]; [8] 94% | [6]; at 50.0 µM 98.8%

CCCCCCCCCCCCC1N=C(N)N2CCCC2=C1C(=O)OC (stereo not given)
inactive: [3]; [7] 69%
active: [1]; [7] 82% | [1]; [8] 99% | [1]; at 50.0 µM 89.2% | [2]; [7] 99% | [2]; [8] 99% | [2]; at 50.0 µM 91.5% | [3]; [8] 99% | [3]; at 50.0 µM 87.4% | [4]; [7] 100% | [4]; [8] 99% | [4]; at 50.0 µM 90.5% | [5]; [7] 99% | [5]; [8] 99% | [5]; at 50.0 µM 90.4% | [6]; [7] 99% | [6]; [8] 99% | [6]; at 50.0 µM 84.7%

COc1cc(C(c2cc3c(cc2O)OCO3)N2CCN(C(c3cc(OC)c(OC)c(OC)c3)c3cc4c(cc3O)OCO4)CC2)cc(OC)c1OC (stereo not given)
inactive: [1]; [7] -2% | [1]; [8] 69% | [1]; at 50.0 µM 23.6% | [2]; [7] -1% | [2]; at 50.0 µM 32.9% | [3]; [7] -5% | [3]; at 50.0 µM 28.6% | [4]; [7] -6% | [4]; at 50.0 µM -35% | [5]; [7] -2% | [5]; at 50.0 µM 6.55% | [6]; [7] 2% | [6]; at 50.0 µM 64.1%
active: [2]; [8] 74% | [3]; [8] 88% | [4]; [8] 93% | [5]; [8] 91% | [6]; [8] 86%

Cc1ccc(Cc2nc(=S)[nH][nH]2)cc1
inactive: [1]; [7] 20% | [1]; [8] 19% | [1]; at 50.0 µM 1.6% | [2]; [7] -3% | [2]; [8] 6% | [2]; at 50.0 µM -38.5% | [3]; [7] -3% | [3]; [8] 9% | [3]; at 50.0 µM -2.75% | [4]; [7] 1% | [4]; [8] 1% | [4]; at 50.0 µM -9.2% | [5]; [7] 8% | [5]; [8] 19% | [5]; at 50.0 µM -6.3% | [6]; [7] 14% | [6]; [8] 21% | [6]; at 50.0 µM -34.8%

Cc1cc2ccccc2c[n+]1Cc1ccc2ccccc2n1
inactive: [1]; [7] -6% | [1]; [8] -1% | [1]; at 50.0 µM 53.6% | [2]; [7] 9% | [2]; [8] 45% | [2]; at 50.0 µM 29.4% | [3]; [7] -13% | [3]; [8] 12% | [3]; at 50.0 µM 65.4% | [4]; [7] -8% | [4]; [8] -24% | [4]; at 50.0 µM 21.6% | [5]; [7] -5% | [5]; [8] 23% | [5]; at 50.0 µM 49.3% | [6]; [7] 1% | [6]; [8] 41% | [6]; at 50.0 µM 69.3%

N#Cc1ccccc1[N+](=O)[O-]
inactive: [1]; [7] 16% | [1]; at 50.0 µM 67.5% | [2]; [7] 1% | [2]; [8] 58% | [2]; at 50.0 µM 20.4% | [3]; [7] 3% | [3]; [8] 63% | [3]; at 50.0 µM 59.8% | [4]; [7] -1% | [4]; [8] 25% | [4]; at 50.0 µM 0.35% | [5]; [7] -3% | [5]; [8] 54% | [5]; at 50.0 µM 61.4% | [6]; [7] 4%
active: [1]; [8] 95% | [6]; [8] 93% | [6]; at 50.0 µM 79.5%

Cc1ccc(C(=O)OCCN2CCN(c3ccccc3)CC2)c([N+](=O)[O-])c1OCc1ccccc1
active: [1]; at 50.0 µM 87% | [3]; [8] 82% | [3]; at 50.0 µM 89.3% | [4]; at 50.0 µM 74% | [5]; [8] 70% | [5]; at 50.0 µM 72.7% | [6]; [8] 78% | [6]; at 50.0 µM 90.6%
inactive: [1]; [7] 30% | [1]; [8] 66% | [2]; [7] 36% | [2]; [8] 43% | [2]; at 50.0 µM 63.9% | [3]; [7] 25% | [4]; [7] 24% | [4]; [8] 64% | [5]; [7] 28% | [6]; [7] 19%

S=c1[nH]c(-c2ccccc2)cs1
inactive: [1]; [7] -2% | [2]; [7] 0% | [3]; [7] 0% | [4]; [7] -15% | [5]; [7] -24% | [6]; [7] 1%
active: [1]; [8] 77% | [1]; at 50.0 µM 79.5% | [2]; [8] 71% | [2]; at 50.0 µM 85.1% | [3]; [8] 83% | [3]; at 50.0 µM 92% | [4]; [8] 73% | [4]; at 50.0 µM 80.2% | [5]; [8] 89% | [5]; at 50.0 µM 74% | [6]; [8] 89% | [6]; at 50.0 µM 89.5%
